Shown are actives, neighbours in structure and some others; about 7.4% of the full set was active somewhere.
SMN2 splice up: increases expression of the SMN2 splice variant | AID 1458 | HEK293 SMN2-luciferase splicing reporter, luminescence, 30-36 h | Potency, µM (top dose mostly 46.1 µM), for inactives: at the top dose activity change, positive = activation, usual class: activators | 210,000 compounds, 2.8% hits; note: % of control where 0% means no effect; nearly all actives have a fitted effect of over 55% in size
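HEK293 cells carry an SMN2 […]–luciferase reporter in which exon 7 inclusion puts luciferase in frame. Cells were plated 10-12 h before compound addition, then incubated 30-36 h at 37C. ONE-Glo luminescence was read; sodium butyrate at 4.5 mM final served as control.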
Rab9 prom act: activators of Rab9 promoter; Huh7 Rab9 promoter-luciferase reporter, luminescence, 24 h; Potency, µM (series often up to 9.22 µM), inactives show top-dose activation, negative = inhibition, most hits filed as activators; 320,000 compounds, 2.8% hits; AID 485297; note: % of control where 0% means no effect; nearly all actives have a fitted effect of over 60% in size
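Cells were plated at 1500 per well in reduced-serum medium with 10% FBS and left 2 h. Compound in DMSO was then added for 24 h at 37 °C. Reporter signal was read by luminescence after 10 min with luciferase detection reagent.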
FLuc counter: inhibits or activates purified firefly luciferase, miR-21 counter-screen; P08659; purified FLuc, Km substrates, luminescence inhibition; Potency, µM (titrated, usually from 57.5 µM), for inactives: at the highest dose activity change, negative = inhibition, hits mostly inhibitors; 360,000 compounds, 6.9% hits; AID 588342;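 note: plate controls were vehicle for no effect and reference inhibitor for full effect; nearly all actives have a fitted effect of over 55% in size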
Target sequence (P08659 whole entry, looked up): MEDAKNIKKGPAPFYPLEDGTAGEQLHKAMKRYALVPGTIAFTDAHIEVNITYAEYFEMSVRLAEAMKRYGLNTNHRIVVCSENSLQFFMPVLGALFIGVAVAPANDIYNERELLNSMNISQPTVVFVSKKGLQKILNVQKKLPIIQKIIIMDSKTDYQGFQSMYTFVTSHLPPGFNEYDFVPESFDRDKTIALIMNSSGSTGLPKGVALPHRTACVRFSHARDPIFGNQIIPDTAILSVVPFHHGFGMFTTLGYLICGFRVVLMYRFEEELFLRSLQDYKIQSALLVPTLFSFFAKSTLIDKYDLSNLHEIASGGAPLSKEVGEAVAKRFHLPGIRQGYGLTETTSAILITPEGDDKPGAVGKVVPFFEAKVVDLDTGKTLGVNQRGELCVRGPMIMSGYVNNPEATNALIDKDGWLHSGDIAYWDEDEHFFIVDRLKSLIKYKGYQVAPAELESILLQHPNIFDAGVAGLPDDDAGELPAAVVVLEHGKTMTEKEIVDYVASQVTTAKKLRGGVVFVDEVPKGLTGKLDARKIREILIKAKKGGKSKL
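Purified P. pyralis luciferase (10nM final) with 10uM D-luciferin and 10uM ATP (Km levels) in 50mM Tris acetate pH 7.5, 10mM Mg acetate, 0.01% Tween-20, 0.05% BSA; qHTS 6-point titration, ~60 µM downward; luminescence read.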
ELG1 genotoxic: genotoxicity induction in ELG1-luciferase HEK293T cells | HEK293T ELG1-luciferase reporter, luminescence, 16 h | Potency, µM (highest dose often 46 µM), inactives show top-dose activity change, positive = activation, usual class: activators | 330,000 compounds, 1.3% hits | AID 504466; note: % of control where 0% means no effect; nearly all actives have a fitted effect of over 60% in size
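Step 1: seed 2,000 HEK293T ELG1-luciferase cells per well. Step 2: add compound or DMSO, incubate 16 hr at 37 °C. Step 3: ONE-Glo, 30 min at room temperature, read luminescence.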
NPC1 prom act: activates the NPC1 promoter; Huh7 NPC1 promoter luciferase reporter, 24 h; Potency, µM (top dose mostly 9.22 µM), for the others: top-dose activation, most hits filed as activators; 320,000 compounds, 2.4% hits; AID 485313; note: % of control where 0% means no effect; nearly all actives have a fitted effect of over 60% in size
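Compounds in DMSO were transferred onto Huh7 NPC1-luciferase reporter cells pre-incubated 2 h; after 24 h at 37 °C, Amplite reagent was dispensed and luminescence recorded 10 min later.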
KinaseGlo FLuc: blocks Kinase-Glo luciferase, a counter-screen artifact; Q27757; Kinase-Glo luciferase, ATP luminescence, 8 min; Potency, µM (doses to about 38.3 µM), for the others: at the top dose activity change, negative = inhibition, most hits filed as inhibitors; 200,000 compounds, 0.28% hits; AID 1379; note: % is set by controls: 0 for no effect and ±100 for the full control effect; nearly all actives have a fitted effect of over 60% in size
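Compound is pinned into ATP-containing buffer (10 uM ATP, imidazole pH 7.2, 7 mM MgCl2). Kinase-Glo luciferase reagent is then added. Light output is recorded following an 8-min room-temperature incubation.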
* hit, by the source's call; ? = inconclusive; / = not tested or not shown; [ ] = another dose, or the depositor's remark. Calls come from the whole dose curve; as a rule, active = well fitted curve in the direction sought with a large enough effect; inconclusive = small, poorly fitted or top-dose-only effect, or another doubt; inactive = no such curve, though single readings can be large; an effect the other way counts as inactive or inconclusive. Potency is the fitted concentration of half-maximal effect.

SMILES	SMN2 splice up	Rab9 prom act	FLuc counter	ELG1 genotoxic	NPC1 prom act	KinaseGlo FLuc
CCOC(=O)c1cc(-c2ccccc2)n(CCCC(=O)Nc2cccc(C)c2C)c1C	/	/	-2%	/	/	/
O=c1nc(N/N=C/C=C/c2ccccc2)cn[nH]1	/	0.35µM*	4.8µM*	2.1µM*	0.5µM*	/
C(=N\Nc1nc2ccccc2s1)/c1ccccn1	/	-28%	0.076µM*	?	-6%	/
COC(=O)c1sc(-c2ccc(Cl)cc2)cc1NC(=O)/C=C/C(=O)O	/	-6%	9.5µM*	2%	0%	/
CC1=NN(c2ccccc2)C(=O)/C1=C\c1ccc(Br)s1	0%[1.84 µM]	-4%	9.5µM*	?	2%	-7%
COc1ccc(-c2csc(NC(=O)c3cccs3)c2C(=O)O)cc1OC	16%	15%	24µM*	-3%	13%	-1%
CN1CCN(/N=C/c2ccc(Cl)c(Cl)c2)CC1	13µM*	?	19µM*	?	?	-1%
COc1c(Cl)cc(C(=O)Nc2cccc(-c3nc4ccccc4[nH]3)c2)cc1Cl	-10%	/	?	/	/	/
COc1cccc(CN2CCN(Cc3cccc4c3OCO4)CC2CCO)c1 (stereo not drawn)	/	0.089µM*	2.4µM*	?	0.4µM*	-5%
C=CCn1c(C)cc(C(=O)COc2nncc3ccccc23)c1C	?	?	15µM*	10µM*	1.4µM*	-3%
Cc1ccccc1NC(=O)c1nc2nccc(C)n2n1	14µM*	3.5µM*	?	?	?	?
O=C(N/N=C/c1ccsc1)c1cc(-c2ccncc2)nc2ccccc12	7%	-11%	?	5%	-17%	-3%
Cc1nc(SCc2ccc(OCCC(C)C)cc2)n[nH]1	?	?	21µM*	?	?	2%
CN(CCCN1CCOCC1)C(=O)c1cc(COc2ccc(F)cc2F)on1	/	-8%	0%	2%	-1%	/
Cc1ccc(Nc2nnc(SCC(=O)NCC3CCCO3)s2)cc1 (stereo not drawn)	/	/	/	3%	/	/
Cc1ccc(Cn2cc(/C=N/Nc3ccc([N+](=O)[O-])cn3)c3ccccc32)cc1	-46%	-3%	5%	1%	-5%	-1%
O=C(/C=C/Nc1ccc(Nc2ccccc2)cc1)c1cccs1	/	2µM*	4.3µM*	?	4µM*	-13%
COc1ccc(NC(=O)/C=C/c2ccccc2)cn1	10%[1.84 µM]	2.5µM*	8.5µM*	?	3.5µM*	-2%
CC1=CCC(/C=N\Nc2nnc3c(n2)[nH]c2ccccc23)CC1 (stereo not drawn)	9%	?	1.5µM*	?	?	-4%
O=C(CCN1C(=O)c2ccccc2C1=O)Nc1ccc(-c2nc3ccccc3s2)cc1	/	0.4µM*	?	10µM*	1.3µM*	/
Cc1ccc(-c2cc(C(=O)O)n(Cc3ccccc3)n2)cc1	-20%	/	?	/	/	/
O=C(Cc1csc2ccccc12)NCc1cccc(Br)c1	18%	/	?	/	/	/
COc1ccc(C(=O)Nc2ccc(NC(=O)c3cccs3)cc2)cc1OC	-3%	/	0%	/	/	/
COC(=O)c1ccc(N/C=C/C(=O)c2ccc(OC)c(OC)c2)cc1	-10%	10%	-18%	?	9%	-8%
O=C(N/N=C\c1cn(-c2ccccc2)nc1-c1ccccc1)c1ccc(Br)o1	-79%	13%	?	-21%	0%	-9%
SMILES	SMN2 splice up	Rab9 prom act	FLuc counter	ELG1 genotoxic	NPC1 prom act	KinaseGlo FLuc
Cc1ccc(OCCCCNC2CCCCC2)c(C)c1	-1%	-6%	-2%	-1%	15%	-4%
COc1cccc(NC(=S)NCc2cccs2)c1	?	1%	?	6%	0%	5%
O=C(N/N=C/C(Br)=C/c1ccccc1)c1cccs1	/	0.89µM*	1.5µM*	?	2.2µM*	-2%
CSc1ccc(/C=C/C(=O)c2ccc(O)cc2)cc1	-3%	?	3µM*	?	24%	-18%
CCOc1ccc(-n2c(SC(C)C(=O)OC)nc3c([nH]c4ccccc43)c2=O)cc1 (stereo not drawn)	/	/	4%	/	/	/
Cc1ccc(C2=NN(C(=O)CCl)C(c3ccco3)C2)o1 (stereo not drawn)	/	-51%	2%	-17%	-43%	/
COc1ccc(/C=N/Nc2nncc3ccccc23)cc1	0.71µM*	0.2µM*	0.17µM*	0.26µM*	0.28µM*	11µM*
N#CC1(NC(=O)CSc2nnc(C3CC3)n2C2CC2)CCCCC1	/	-4%	0%	0%	-7%	/
N#Cc1cc2c(nc1Cl)CCCC2	?	-5%	4%	2%	-1%	-6%
COC(=O)c1ccc(N2CCCCC2)c(N)c1	22µM*	3.5µM*	11µM*	?	?	1%
CCCCN1C(=O)c2ccc(C(=O)Nc3ccccc3N3CCOCC3)cc2C1=O	-6%	-2%	-10%	-5%	-4%	1%
Cc1ccc(CSc2nnc(-c3ccco3)o2)cc1	20%	4µM*	12µM*	?	?	-3%
COCCN(CCOC)c1ncnc2c1cnn2-c1ccccc1	/	16%	-15%	6%	5%	/
O=C(c1cc(F)c(F)c(F)c1F)N1CCN(Cc2ccc3c(c2)OCO3)CC1	/	0%	8%	-3%	2%	/
Cc1ccc2nc(-c3ccc(NC(=O)C(C)N4C(=O)c5ccccc5C4=O)cc3)sc2c1 (stereo not drawn)	11µM*	29%	8.5µM*	?	?	2%
O=C(NC(=S)/C(=C1\CCCCCN1)[N+](=O)[O-])c1ccccc1	/	/	/	0.23µM*	/	/
O=C(Nc1cccc(NC(=O)c2nccc3ccccc23)c1)c1ccco1	-7%	3%	8.5µM*	?	1%	-2%
CCN(CC)S(=O)(=O)c1cccc(NC(=O)COC(=O)CNC(=O)c2cccc(F)c2)c1	/	-6%	-4%	1%	-1%	/
COc1ccc(S(=O)(=O)Nc2ccc3c(c2)C(=O)N([C@H](C)CO)C[C@H](C)[C@@H](CN(C)S(=O)(=O)c2ccc(F)cc2)O3)cc1	/	/	/	0%	/	/
CC(C)CC(=O)Nc1ccc2nn(-c3ccccc3)nc2c1	6.3µM*	1.6µM*	2.7µM*	?	1.6µM*	1%
O=C(COc1ccccc1)Nc1ccncc1	/	-3%	-10%	-1%	-2%	-7%
N/C(=N\OC(=O)CC(c1ccccc1)c1ccccc1)c1cccnc1	-10%	-13%	1%	-3%	-1%	0%
O=C(CSc1nc2ccccc2[nH]1)c1c[nH]c2ccccc12	13%	20%	-11%	7%	11%	-1%
COC(=O)c1c(NC(=O)c2cnccn2)sc2c1CCC2	?	2%	4%	4%	1%	-6%

Screens as filed in PubChem BioAssay.
